Glioma ERSR ind: inducers of ER stress response in human glioma cells | U87-MG GRP78 promoter luciferase reporter, 16 h | Potency, µM, for inactives: at the top dose activation, usual class: activators | hit rate 0.02% among 420,000; active = well fitted activation curve with a large enough effect; inconclusive = small, poorly fitted or top-dose-only effect; inactive = no such curve, though single readings can be large or run the other way; note: potency is the fitted concentration of half-maximal effect; series mostly up to about 76 µM; % of control where 0% means no effect; nearly all actives have a fitted effect of over 35% in size
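Stably transfected U87-MG glioma cells carrying a GRP78-based luciferase sensor; 16 h compound incubation. Luminescence end-point read 10 min after Bright-Glo addition at room temperature.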
gsp ag: activates gsp, the McCune-Albright syndrome mutation; gsp mutant cells, cAMP HTRF, 30 min; Potency, µM (titrated, usually from 76.9 µM), inactives show top-dose activation (cAMP increase), most hits filed as activators; hit rate 0.13% among 340,000; AID 624287; active = well fitted activation curve with a large enough effect; inconclusive = small, poorly fitted or top-dose-only effect, or another doubt; inactive = no such curve, though single readings can be large or run the other way; cell line not stated here;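 note: phosphodiesterase inhibitor Ro 20-1724 added with compounds to block cAMP breakdown; potency is the fitted concentration of half-maximal effect; nearly all actives have a fitted effect of over 60% in size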
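Cells stably selected in G418 were plated at 2000/well, grown 16-24 hr, then given compounds in DMSO with the PDE inhibitor […] (300 uM solution added) for 30 min at 37C; cAMP was read by HTRF.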
gsp antagonist: gsp mutant antagonism. AID 624288. Potency, µM (doses to about 76.9 µM), without a hit: top-dose activity change, negative = inhibition, actives largely listed as inhibitors. gsp-mutant cells, cAMP HTRF, 30 min. hit rate 0.4% among 340,000; calls by dose curve; cell line not stated here;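 note: intracellular cAMP measured with PDE inhibitor Ro 20-1724 present during compound exposure; potency is the fitted concentration of half-maximal effect; % is set by controls: 0 for no effect and ±100 for the full control effect; nearly all actives have a fitted effect of over 65% in size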
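Measurement of cellular cAMP by homogeneous time-resolved fluorescence following a 30 min compound exposure at 37C. The PDE inhibitor […] was present throughout; the assay buffer was DPBS with 0.05% BSA and 0.005% Tween 20.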
KCNH2 WT inh: inhibitors of human wildtype KCNH2 potassium channel | Q12809 | U2OS, BacMam KCNH2, thallium flux FluxOr; active compounds read low | activity change, % at 1.84 µM | hit rate 0.37% among 340,000 | AID 720551;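 active = maximum activity change below -70%; inconclusive = maximum activity change between -70% and -50%; inactive = maximum activity change above -50%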; note: % is set by controls: 0 for no effect and ±100 for the full control effect
Target sequence (Q12809 whole entry, looked up): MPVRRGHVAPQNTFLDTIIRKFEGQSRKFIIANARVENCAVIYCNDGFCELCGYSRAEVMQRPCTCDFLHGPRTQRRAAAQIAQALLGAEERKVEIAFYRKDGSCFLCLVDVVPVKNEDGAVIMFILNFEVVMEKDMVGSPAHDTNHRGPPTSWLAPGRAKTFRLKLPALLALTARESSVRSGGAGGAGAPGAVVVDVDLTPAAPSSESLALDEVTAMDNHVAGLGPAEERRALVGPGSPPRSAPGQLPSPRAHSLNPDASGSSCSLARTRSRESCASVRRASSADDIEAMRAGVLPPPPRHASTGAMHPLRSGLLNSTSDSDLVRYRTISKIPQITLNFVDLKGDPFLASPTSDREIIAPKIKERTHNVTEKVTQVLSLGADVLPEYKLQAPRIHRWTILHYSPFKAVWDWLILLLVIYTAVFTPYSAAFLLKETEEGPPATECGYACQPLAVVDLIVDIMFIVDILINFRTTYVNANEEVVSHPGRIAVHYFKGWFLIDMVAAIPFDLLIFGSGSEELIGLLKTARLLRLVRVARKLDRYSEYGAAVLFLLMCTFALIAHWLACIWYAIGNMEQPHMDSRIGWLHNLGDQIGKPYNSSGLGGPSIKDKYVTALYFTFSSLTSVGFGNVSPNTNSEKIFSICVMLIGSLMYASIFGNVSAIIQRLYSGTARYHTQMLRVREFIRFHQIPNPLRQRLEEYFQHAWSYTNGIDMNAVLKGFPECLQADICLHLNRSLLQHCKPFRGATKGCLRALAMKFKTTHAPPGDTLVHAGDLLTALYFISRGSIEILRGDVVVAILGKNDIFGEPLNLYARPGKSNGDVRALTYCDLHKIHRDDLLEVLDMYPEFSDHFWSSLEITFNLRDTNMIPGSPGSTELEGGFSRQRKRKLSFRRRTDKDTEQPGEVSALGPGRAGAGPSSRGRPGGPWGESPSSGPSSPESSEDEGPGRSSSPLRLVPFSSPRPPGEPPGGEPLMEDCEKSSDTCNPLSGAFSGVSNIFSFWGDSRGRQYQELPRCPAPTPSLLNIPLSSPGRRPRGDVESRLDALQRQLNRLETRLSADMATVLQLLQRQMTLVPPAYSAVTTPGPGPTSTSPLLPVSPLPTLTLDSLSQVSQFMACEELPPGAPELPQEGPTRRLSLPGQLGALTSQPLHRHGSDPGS
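U2OS cells were transduced with wild-type KCNH2 virus (2.03 x 10^8 / mL) for 4 h at room temperature, then cultured overnight at 37 C. Thallium flux was read with FluxOr dye. Rate constants were normalized to DMSO controls.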
Akt phos inh: blocks phosphorylation of Akt; AID 651550; activity change, % for hits at 50 µM; hit rate 0.32% among 360,000; Neuro2A IGF-stimulated pAkt S473 HTRF, 20 min; active compounds read low; in the data active = activity change below about -80%; inconclusive = mostly about -51% to -80%; note: % is set by controls: 0 for no effect and ±100 for the full control effect
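Neuro2A cells (4,500/well, DMEM with 0.5% FBS) were treated with compound at a single 50 µM final concentration, stimulated with 6 nM IGF for 20 min at 37 °C, and lysed. Phospho-Akt Ser473 was read by HTRF as 665/615 ratio ×10^4.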
KCNH2 3.1 block: blocks the human KCNH2 3.1 channel isoform; U2OS KCNH2 3.1, thallium flux FluxOr; active compounds read low; activity change, % (tested at about 1.8 µM); hit rate 0.95% among 340,000; AID 720553;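 active = maximum activity change below -70%; inconclusive = maximum activity change from -70% to -50%; inactive = maximum activity change above -50%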;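 note: thallium influx rate constant from kinetic fluorescence after stimulation buffer; % is set by controls: 0 for no effect and ±100 for the full control effect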
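Thallium flux via FluxOr fluorescence (Red40 quencher, 45 min loading) in U2OS cells virally expressing the KCNH2 3.1 isoform (1.77 x 10^8 /mL virus, overnight at 37 C). Rate constants from 2-min kinetic reads post-stimulation, normalised to positive and negative controls.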
Numbers without * were called inactive; i = inactive; ? = inconclusive; . = no result shown; [ ] = remark or other dose. This is a sample that favours compounds with a hit; in the whole collection about 1.6% have one here.

SMILES | Glioma ERSR ind | gsp ag | gsp antagonist | KCNH2 WT inh | Akt phos inh | KCNH2 3.1 block
C=CCN1C(=O)c2ccc(C(=O)N(CC(C)C)c3c(N)n(CCCC)c(=O)[nH]c3=O)cc2C1=O | -1% | 14%[15.4 µM] | 1% | 0 | i | -147*
NC(=O)CC(NC(=O)c1ccccc1)c1ccc(N2CCN(c3ccccn3)CC2)c([N+](=O)[O-])c1 (stereo not given) | -3% | -42% | -7% | -7 | i | -130*
CCOC(=O)C1=C(C)OC(N)=C(C#N)C1C1CCCCC1 (stereo not given) | -6% | -22% | -2% | -8 | -118%* | -8
COc1cccc(CN2CCC(n3cc(C(=O)NC4CCCC4)nn3)CC2)c1O | -2% | . | . | . | . | .
Cc1ccccc1-c1nnn(Cc2cccc(S(=O)(=O)N3CCOCC3)c2)n1 | -1% | 3% | 35µM* | -20 | i | -8
CC(C)NC(=O)NC(=O)CN1C(=O)NC2(CCc3ccccc3C2)C1=O (stereo not given) | -2% | -40% | 9% | 4 | i | 20
OCCN(CCO)c1ccc(/C=C/c2ccnc3ccccc23)cc1 | 2% | . | . | . | . | .
COc1cccc(OC)c1C(=O)NC(=S)Nc1ccc2oc(=O)ccc2c1 | -5% | -26% | 1% | -10 | i | 3
Cc1ccc(Cl)cc1N1CCN(c2ncnc3onc(C)c23)CC1 | -5% | . | . | . | . | .
Nc1cccc(-c2nnc3n2CCCCC3)c1 | -5% | 3%[15.4 µM] | 14% | -4 | i | 2
Cc1ccc2cc(CN(Cc3ccco3)C(=S)NCC3CCCO3)c(=O)[nH]c2c1C (stereo not given) | -3% | 13% | 4% | -1 | i | -82*
S=c1[nH]nc(-c2ccccc2)n1/N=C/c1cccc(Br)c1 | 1% | -2%[15.4 µM] | -17% | -3 | i | -93*
Cc1ccc2c(c1)CN(CCNC(=O)c1cccc(Cn3cccn3)c1)CC(C)O2 (stereo not given) | -1% | . | . | . | . | .
Cc1ccccc1C1(CC(=O)N2CCOCC2)CC(=O)N(Cc2cccnc2)C1=O (stereo not given) | -4% | . | . | . | . | .
CCNC(=S)N1CCC(C(=O)c2ccc3c(c2)OCCO3)CC1 | -1% | 16% | 14% | 6 | i | 6
CSCC[C@H](NC(=O)Cc1c(C)c2cc3c4c(oc3cc2oc1=O)CCCC4)C(=O)O | -2% | 7% | -5% | -4 | i | 10
COc1cc(=O)n2c(c1C(=O)N(C)Cc1ccsc1)CCN(Cc1c(C)nn(C)c1Cl)CC2 | -4% | . | . | . | . | .
Clc1ccccc1CN(Cc1ccco1)Cc1nnnn1C1CCCC1 | -5% | -6% | 20µM* | -6 | i | -12
Nc1nnnn1/N=C/c1ccco1 | -2% | 8% | -1% | -27 | -130%* | -7
CC(C)C(=O)Nc1cccc(C(=O)Nc2ccccc2C(=O)O)c1 | -2% | -2% | ? | 1 | -114%* | 0
CCC(c1nnc(SCCNCCO)n1CCN1CCOCC1)N(C)C (stereo not given) | -1% | -25% | 16% | -6 | i | -177*
Cc1c(CN2CCC(C(=O)Nc3cccc(-c4cccc(Cl)c4)c3)CC2)cnn1C | -4% | 20% | 8% | -100* | i | -85*
CCn1cc(CNC(=O)/C=C/c2cnn(C)c2)c(C)n1 | -3% | 29% | 21% | 2 | i | 6
Cc1n[nH]c(C)c1N1C(=O)c2cccc3cc(Br)cc(c23)C1=O | 0% | 8% | -5% | -2 | i | 2
Cc1cccc(C(=O)Nc2cccc3cccnc23)c1 | 9% | 3% | -11% | -7 | i | -3
SMILES | Glioma ERSR ind | gsp ag | gsp antagonist | KCNH2 WT inh | Akt phos inh | KCNH2 3.1 block
CSc1cccc(CN2CCCC(CNC(=O)c3ccc(F)cc3)C2)c1 (stereo not given) | -3% | 13% | 4% | 19 | i | -21
CN(c1ccccc1)S(=O)(=O)c1cccc(NC(=O)c2ccc3ncsc3c2)c1 | -6% | -10%[15.4 µM] | 25µM* | -11 | i | -1
Cc1c(CN2CCOc3c(cc(-c4ncc(C(F)(F)F)cc4Cl)cc3OCC3CCCO3)C2)cnn1C (stereo not given) | -1% | . | . | . | . | .
COc1cccc(CN(C)C(=O)c2cc(COc3ccc4ncccc4c3)on2)c1 | -5% | -6%[15.4 µM] | 35µM* | 0 | i | -11
CSc1ncccc1C(=O)NCC1Cc2cc(-c3cnccn3)cc(Cl)c2O1 (stereo not given) | 4% | . | . | . | . | .
Cc1cc(C)n(-c2cc(N3CCN(S(=O)(=O)c4ccc(Br)cc4)CC3)ccc2[N+](=O)[O-])n1 | -5% | 12% | -7% | -2 | i | -81*
COc1cc(OC)c2nc(-c3cc4c(c(OC)c3)OCCN(C(=O)C(C)c3n[nH]c(=O)c5ccccc35)C4)cc(C)c2c1 (stereo not given) | -3% | . | . | . | . | .
CCOc1ccc(NC(=S)Nc2ccc(OCC)cc2)cc1 | -2% | 1%[15.4 µM] | 35µM* | 2 | i | 11
N#C/C(=C\c1ccc([N+](=O)[O-])cc1)C(=O)NCCCn1ccnc1 | 1% | 39%[15.4 µM] | 9% | 2 | i | 10
Cc1nn(CC(=O)N2CCc3ccccc32)c(C)c1S(=O)(=O)NC(C)(C)C | -4% | 3% | -12% | -283* | i | -21
CCCCOc1ccccc1Cn1c(=O)oc2ccccc21 | 4% | -37% | -4% | 9 | -112%* | -10

Screening data from PubChem BioAssay.
